Structures can show the parent of a compound that is named as a salt. Unmarked numbers belong to inactive results.
Assays:
Conditions in all cases: 20 µM
[1] = test system: Salmonella enterica typhimurium; assay: growth AUC normalised to DMSO control (fraction of control); higher = less growth inhibition, active = hit call of the paper
Method in brief: (§1)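 Pathogens were passaged twice under anaerobic conditions, then inoculated into pre-reduced mGAM plates at a starting OD578 of 0.01, with compound at 20 μM and 1% DMSO, and sealed with breathable membranes. For Haemophilus parainfluenzae, the medium was supplemented with hemin and NAD. OD578 was read every hour for 24 h in three biological replicates. Growth-curve AUC was calculated by the trapezoidal rule up to the exponential-to-stationary transition and normalised to DMSO controls on the same plate.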

[2] = test system: Shigella flexneri; assay: as above
Method in brief: as §1

[3] = test system: Vibrio cholerae; assay: as above
Method in brief: as §1

[4] = test system: Yersinia pseudotuberculosis; assay: as above
Method in brief: as §1

[5] = test system: P. vulgatus RND KO; assay: growth AUC normalised to DMSO control (median) (fraction of control); higher = less growth inhibition, active = hit call of the paper
Method in brief: (§2)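 Strains were passaged twice overnight without oxygen, then grown in mGAM in 96-well plates with each approved-drug library compound at 20 μM and 1% DMSO, starting at OD578 0.01. OD578 was read hourly for 24 h inside an anaerobic incubator. Curves were truncated at entry into stationary phase, and the trapezoidal-rule area under the curve was normalised to same-plate vehicle wells. The value is the median across three biological replicates.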

[6] = test system: P. vulgatus WT; assay: as above
Method in brief: as §2

[7] = test system: S. enterica typhimurium WT; assay: as above
Method in brief: as §2

[8] = test system: S. enterica typhimurium tolC KO; assay: as above
Method in brief: as §2
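Wherever growth AUC normalised to DMSO control (median) is given: active when median AUC fell below 0.1.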

| SMILES | growth AUC normalised to DMSO control [1] | growth AUC normalised to DMSO control [2] | growth AUC normalised to DMSO control [3] | growth AUC normalised to DMSO control [4] | growth AUC normalised to DMSO control [5] | growth AUC normalised to DMSO control [6] | growth AUC normalised to DMSO control [7] | growth AUC normalised to DMSO control [8] |
| --- | --- | --- | --- | --- | --- | --- | --- | --- |
| Cc1cccc(C)c1NC(=O)C(C)N (stereo not given) [Tocainide hydrochloride] | 1 | 0.967 | 1.01 | 0.985 | 1.02 | 1.02 | 0.999 | 1 |
| COc1ccc2cc([C@H](C)C(=O)O)ccc2c1 [(S)-Naproxen] | 0.992 | 1.01 | 0.96 | 0.964 | 1.01 | 1.04 | 0.994 | 0.998 |
| CC[C@H](C)C(=O)O[C@H]1C[C@@H](C)C=C2C=C[C@H](C)[C@H](CC[C@@H]3C[C@@H](O)CC(=O)O3)[C@H]21 [Lovastatin] | 0.999 | 0.997 | 0.995 | 0.999 | 0.958 | 0.928 | 0.99 | 0.967 |
| Cc1cccc(C)c1NC(=O)CN1CCN(CCCC(c2ccc(F)cc2)c2ccc(F)cc2)CC1 [Lidoflazine] | 1.01 | 1.02 | 1.01 | 1.02 | 1.04 | 1.04 | 1.01 | 0.938 |
| CCN(CC)CCOC(=O)C1(C2CCCCC2)CCCCC1 [Dicyclomine hydrochloride] | 0.935 | 0.978 | 0.889 | 0.98 | 1 | 1.02 | 0.999 | 0.933 |
| CN1C(=O)OC(C)(C)C1=O [Trimethadione] | 0.996 | 0.943 | 0.982 | 0.992 | 0.971 | 0.977 | 0.999 | 1 |
| COc1cccc2c1C(=O)c1c(O)c3c(c(O)c1C2=O)C[C@@](O)(C(C)=O)C[C@@H]3O[C@H]1C[C@H](N)[C@H](O)[C@H](C)O1 [Daunorubicin hydrochloride] | 0.998 | 0.959 | 1.04 | 0.978 | 0.865 | 0.95 | 0.999 | 0.00353 (active) |
| CC1CS(=O)(=O)CCN1/N=C/c1ccc([N+](=O)[O-])o1 (stereo not given) [Nifurtimox] | 0.981 | 0.947 | 0.00876 (active) | 0.99 | 0.0205 (active) | 0.00686 (active) | 0.995 | 0.962 |
| Cc1cc(NC(=O)C2=C(O)c3ccccc3S(=O)(=O)N2C)no1 [Isoxicam] | 0.982 | 0.974 | 0.901 | 0.984 | 0.979 | 0.975 | 0.991 | 0.993 |
| CC(=O)Oc1cccc2c1C(=O)c1c(OC(C)=O)cc(C(=O)O)cc1C2=O [Diacerein] | 1 | 0.997 | 0.784 (active) | 1.01 | 0.0327 (active) | 0.324 | 0.995 | 0.38 |
| O=C(O)Cc1cc(I)c(Oc2ccc(O)c(I)c2)c(I)c1 [Tiratricol] | 0.971 | 0.949 | 0.919 | 0.984 | 0.817 | 0.824 | 1.01 | 0.993 |
| NC[C@H]1O[C@H](O[C@H]2[C@H](O[C@@H]3O[C@H](CO)[C@@H](O)[C@H]3O)[C@@H](O)[C@H](N)C[C@@H]2N)[C@H](N)[C@@H](O)[C@@H]1O [Ribostamycin sulfate salt] | 0.981 | 0.918 | 0.974 | 0.995 | 0.988 | 0.986 | 0.98 | 0.99 |
| Nc1ccc(S(=O)(=O)Nc2ccccn2)cc1 [Sulfapyridine] | 0.986 | 0.95 | 0.984 | 0.994 | 1.01 | 1 | 0.998 | 1 |
| Cc1ccc(N(CC2=NCCN2)c2cccc(O)c2)cc1 [Phentolamine hydrochloride] | 1.03 | 1.01 | 1.02 | 0.975 | 1 | 0.991 | 0.999 | 0.99 |
| C/C=C(/C(=C/C)c1ccc(O)cc1)c1ccc(O)cc1 [Dienestrol] | 1 | 1.04 | 0.969 | 1.02 | 0.015 (active) | 0.264 | 1 | 0.857 |
| CCCCOC(=O)c1ccc(O)cc1 [Butylparaben] | 1.01 | 0.969 | 0.896 | 0.962 | 0.974 | 1 | 0.994 | 0.953 |
| CS(=O)(=O)Nc1ccc([N+](=O)[O-])cc1Oc1ccccc1 [Nimesulide] | 0.985 | 0.953 | 0.907 | 0.984 | 0.983 | 0.979 | 0.988 | 0.984 |
| Cc1cc(C(C)(C)C)c(O)c(C)c1CC1=NCCN1 [Oxymetazoline hydrochloride] | 0.997 | 0.994 | 1 | 1 | 0.994 | 0.988 | 1.01 | 0.985 |
| CC(=O)O[C@@]12CO[C@@H]1C[C@H](O)[C@@]1(C)C(=O)[C@H](O)C3=C(C)[C@@H](OC(=O)[C@H](O)[C@@H](NC(=O)OC(C)(C)C)c4ccccc4)C[C@@](O)([C@@H](OC(=O)c4ccccc4)[C@H]21)C3(C)C [Docetaxel] | 0.995 | 0.982 | 1.07 | 1.04 | 0.904 | 0.92 | 1 | 1 |
| CO[C@H]1/C=C/O[C@@]2(C)Oc3c(C)c(O)c4c(O)c(c(/C=N/N5CCN(C6CCCC6)CC5)c(O)c4c3C2=O)NC(=O)/C(C)=C\C=C\[C@H](C)[C@H](O)[C@@H](C)[C@@H](O)[C@@H](C)[C@H](OC(C)=O)[C@@H]1C [Rifapentine] | 0.258 (active) | 0.588 (active) | 1.03 | 0.0449 (active) | 0.0203 (active) | 0.0164 (active) | 0.78 | 0.716 |
| CC(C)(C#N)c1cc(Cn2cncn2)cc(C(C)(C)C#N)c1 [Anastrozole] | 1.02 | 1.07 | 1.04 | 0.696 | 1.09 | 1.06 | 0.991 | 0.996 |
| C[C@H]1C[C@@H]2[C@H]([C@@H](O)C[C@@]3(C)[C@H]2CC[C@]3(O)C(=O)CO)[C@@]2(C)C=CC(=O)C=C12 [Methylprednisolone, 6-alpha] | 0.997 | 0.998 | 0.997 | 0.993 | 0.96 | 0.982 | 1 | 1 |
| CC[C@H](C)C(=O)O[C@H]1CCC=C2C=C[C@H](C)[C@H](CC[C@@H]3C[C@@H](O)CC(=O)O3)[C@H]21 [Mevastatin] | 1 | 1.01 | 1.02 | 0.974 | 0.952 | 0.989 | 1.01 | 0.922 |
| O=C(O)CCC(=O)c1ccc(-c2ccccc2)cc1 [Fenbufen] | 0.999 | 0.99 | 0.87 | 0.986 | 1.01 | 0.994 | 1 | 0.993 |
| CC(=O)Nc1ccc(OCC(O)CNC(C)C)cc1 (stereo not given) [Practolol] | 1 | 1.03 | 1.02 | 1.01 | 1.02 | 1.06 | 1.02 | 1.02 |
| Oc1ccc(OCc2ccccc2)cc1 [Monobenzone] | 0.975 | 0.941 | 0.982 | 0.974 | 0.981 | 0.992 | 0.996 | 0.977 |
| O=C(O)c1cccnc1Nc1cccc(C(F)(F)F)c1 [Niflumic acid] | 0.989 | 0.998 | 0.897 | 1.01 | 0.907 | 0.936 | 1 | 0.961 |
| OCCOCCN1CCN(C(c2ccccc2)c2ccc(Cl)cc2)CC1 (stereo not given) [Hydroxyzine dihydrochloride] | 0.992 | 0.875 (active) | 0.975 | 0.865 | 0.989 | 1 | 1 | 0.978 |
| Clc1ccc(COC(Cn2ccnc2)c2ccc(Cl)cc2Cl)c(Cl)c1 (stereo not given) [Miconazole] | 0.997 | 1.01 | 0.995 | 1.03 | 0.938 | 0.927 | 0.993 | 0.98 |
| CCN(CC)C(=O)c1ccc(O)c(OC)c1 [Ethamivan] | 0.981 | 1.03 | 1.03 | 1 | 1.04 | 1.06 | 1.01 | 1.01 |
